Source: PubChem BioAssay AID1159580 (chemical genetic matrix, 2015)
Where “and” joins values, the source holds several entries; their conditions need not be identical. Equal entries are not always repeated. Screen size: about 5,500 compounds; about 2,000 (36%) were called active. Another 18% or so got no clear call; they are omitted. Rule as the data show it: active = normalized growth mostly below about 0.91 (no sharp cut-off); inconclusive = no clear call, values can overlap the other calls; inactive = mostly above about 0.92. Some of the results follow.

Assay: chemical genetic growth profiling, strain panel (AID 1159580);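 also: tested at 20 µM; growth read once vehicle control cultures reached saturation at 30 °C; 1 = growth at the plate median or of vehicle wells; lower values mean less growth of the strain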
Conditions: S. cerevisiae deletion strains, growth OD

Measured: normalized growth

O=C(O)C1=C[C@@H](O)[C@@H](O)[C@H](O)C1
inactive: locus YAL013W, strain DEP1, stronger effect = lower value 1.02 | locus YAL021C, strain ccr4, stronger effect = lower value 1 | locus YAL026C, strain drs2, stronger effect = lower value 0.978 | locus YAL030W, strain snc1, stronger effect = lower value 0.969 | locus YBL061C, strain skt5, stronger effect = lower value 0.974 | locus YBR009C, strain hhf1, stronger effect = lower value 0.988 | locus YBR021W, strain FUR4, stronger effect = lower value 1.02 | locus YBR023C, strain chs3, stronger effect = lower value 0.988 | locus YBR171W, strain sec66, stronger effect = lower value 0.985 | locus YBR229C, strain ROT2, stronger effect = lower value 1.01 | locus YBR231C, strain swc5, stronger effect = lower value 0.98 | locus YBR279W, strain paf1, stronger effect = lower value 0.977 | locus YCL011C, strain gbp2, stronger effect = lower value 0.99 | locus YCL016C, strain dcc1, stronger effect = lower value 0.987 | locus YCL029C, strain bik1, stronger effect = lower value 1.01 | locus YCL061C, strain MRC1, stronger effect = lower value 0.989 | locus YCL069W, strain vba3, stronger effect = lower value 0.977 | locus YCR088W, strain abp1, stronger effect = lower value 0.974 | locus YDL005C, strain med2, stronger effect = lower value 0.976 | locus YDL035C, strain GPR1, stronger effect = lower value 1.04 | locus YDL040C, strain nat1, stronger effect = lower value 0.987 | locus YDL074C, strain BRE1, stronger effect = lower value 1.07 | locus YDL101C, strain DUN1, stronger effect = lower value 1.03 | locus YDL134C, strain PPH21, stronger effect = lower value 0.999 | locus YDL185W, strain tfp1, stronger effect = lower value 1.01 | locus YDL192W, strain arf1, stronger effect = lower value 1.02 | locus YDR001C, strain nth1, stronger effect = lower value 0.975 | locus YDR069C, strain doa4, stronger effect = lower value 0.97 | locus YDR101C, strain arx1, stronger effect = lower value 1.04 | locus YDR137W, strain rgp1, stronger effect = lower value 0.977 | locus YDR150W, strain NUM1, stronger effect = lower value 1.02 | locus YDR159W, strain sac3, stronger effect = lower value 0.979 | locus YDR162C, strain NBP2, stronger effect = lower value 1.01 | locus YDR195W, strain ref2 0.946 | locus YDR297W, strain sur2, stronger effect = lower value 0.963 | locus YDR318W, strain mcm21, stronger effect = lower value 0.999 | locus YDR334W, strain swr1, stronger effect = lower value 0.966 | locus YDR335W, strain msn5, stronger effect = lower value 0.976 | locus YDR388W, stronger effect = lower value 1.01 | locus YDR392W, strain spt3, stronger effect = lower value 1.04 | locus YDR502C, strain sam2, stronger effect = lower value 1.01 | locus YEL003W, strain gim4, stronger effect = lower value 0.979 | locus YEL037C, strain rad23, stronger effect = lower value 0.971 | locus YEL061C, strain CIN8 (second series), stronger effect = lower value 0.973 | locus YEL061C, strain CIN8, stronger effect = lower value 1.01 | locus YER015W, strain faa2, stronger effect = lower value 0.988 | locus YER016W, strain bim1, stronger effect = lower value 0.977 | locus YER110C, stronger effect = lower value 1.01 | locus YER111C, strain swi4, stronger effect = lower value 0.967 | locus YER155C, strain BEM2 (second series), stronger effect = lower value 0.958 | locus YER155C, strain BEM2, stronger effect = lower value 1.01 | locus YER167W, strain BCK2, stronger effect = lower value 1.01 | locus YFR010W, strain ubp6, stronger effect = lower value 0.964 | locus YGL078C, strain dbp3, stronger effect = lower value 1.01 | locus YGL086W, strain mad1, stronger effect = lower value 1.07 | locus YGL167C, strain pmr1, stronger effect = lower value 0.977 | locus YGL173C, strain kem1, stronger effect = lower value 0.974 | locus YGL227W, strain vid30, stronger effect = lower value 0.986 | locus YGL240W, strain doc1, stronger effect = lower value 0.988 | locus YGL248W, strain PDE1, stronger effect = lower value 1.03 | locus YGL253W, strain hxk2, stronger effect = lower value 0.984 | locus YGR135W, strain pre9, stronger effect = lower value 1.02 | locus YGR252W, strain gcn5, stronger effect = lower value 0.931 | locus YHR013C, strain ard1, stronger effect = lower value 0.949 | locus YHR027C, strain rpn1, stronger effect = lower value 0.968 | locus YHR030C, strain SLT2, stronger effect = lower value 1.01 and 0.984 | locus YHR079C, strain IRE1 (second series), stronger effect = lower value 1.01 | locus YHR079C, strain IRE1, stronger effect = lower value 0.972 | locus YHR094C, strain hxt1, stronger effect = lower value 0.993 | locus YHR129C, strain ARP1, stronger effect = lower value 1.02 | locus YHR142W, strain chs7, stronger effect = lower value 0.995 | locus YHR200W, strain rpn10, stronger effect = lower value 0.996 | locus YIL066C, strain RNR3, stronger effect = lower value 1.02 | locus YIL073C, strain SPO22, stronger effect = lower value 1.08 | locus YIL125W, strain kgd1, stronger effect = lower value 1.03 | locus YIR030C, strain dcg1, stronger effect = lower value 0.999 | locus YJL092W, strain hpr5, stronger effect = lower value 0.976 | locus YJL095W, strain BCK1 (second series), stronger effect = lower value 0.978 | locus YJL095W, strain BCK1, stronger effect = lower value 1.04 and 0.998 | locus YJL115W, strain asf1, stronger effect = lower value 0.952 | locus YJL129C, strain trk1, stronger effect = lower value 0.981 | locus YJL134W, strain LCB3, stronger effect = lower value 1.01 | locus YJL154C, strain vps35, stronger effect = lower value 0.983 | locus YJL164C, strain tpk1, stronger effect = lower value 0.981 | locus YJL166W, strain qcr8, stronger effect = lower value 0.974 | locus YJL168C, strain set2, stronger effect = lower value 1.01 | locus YJL187C, strain SWE1 (second series), stronger effect = lower value 1.04 | locus YJL187C, strain SWE1, stronger effect = lower value 0.976
